Screens deposited in PubChem by National Center for Advancing Translational Sciences (NCATS).
Rows were chosen to be rich in hits. Some 2.6% of all compounds tested hit in one or more screens of this group.
A549 tox: counter-screen for Nrf2 inhibitors: cytotoxicity in A549 cells | A549 ARE-Fluc cells, CellTiter-Fluor viability, 18-24 h | Potency, µM (series often up to 46 µM), for the others: at the highest dose activity change, negative = cytotoxicity, most hits filed as inhibitors | hit rate 0.16% among 390,000 | AID 504648; further: potency means the concentration at half of the fitted maximal effect; on the % scale 0 is the no-effect control and ±100 the full control effect
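A549 ARE_Fluc cells in 5% FBS OPTI-MEM were exposed to compounds in concentration-response for 18-24 h at 37 deg C. Viability was read by CellTiter-Fluor fluorescence (Ex 405/Em 525) after 30 min, before the luciferase read.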
TCR activator: activators of T cell receptors | primary human leukocytes, anti-CD3, IL-2 HTRF, 48 h | Potency, µM (highest dose often 9.22 µM), for inactives: top-dose activation of IL-2 secretion, most hits filed as activators | 330,000 tested, under 10 active; further: % of control where 0% means no effect
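Primary human leukocytes were stimulated with a-CD3 beads plus compounds for 48 hr without co-stimulation; secreted IL-2 was quantified by HTRF using a-IL-2-K (europium cryptate) and a-IL-2-d2, excited at 320nm with acceptor emission read at 665nm.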
Nrf2 inh: blocks Nrf2 signaling; A549 ARE-Fluc reporter, luciferase luminescence, 18-24 h; Potency, µM (doses to about 46 µM), without a hit: at the top dose activity change, negative = inhibition, actives largely listed as inhibitors; hit rate 2.1% among 360,000; further: potency means the concentration at half of the fitted maximal effect; on the % scale 0 is the no-effect control and ±100 the full control effect; nearly all actives have a fitted effect of over 60% in size
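Reporter: ARE-Fluc in A549. Exposure: 18-24 h, 37 °C, 5% CO2, 5% FBS OPTI-MEM. Readouts: fluorescent cytotoxicity (CellTiter-Fluor), then luminescent Nrf2 signal after BugLite.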
A-T KAP1 phos: candidate therapy for ataxia-telangiectasia; F2112 A-T fibroblasts, KAP-1 phosphorylation AlphaLISA; neocarzinostatin DNA damage 30 min before lysis; Potency, µM (highest dose often 57.5 µM), for the others: at the top dose activation, most hits filed as activators; hit rate 0.19% among 320,000; further: potency means the concentration at half of the fitted maximal effect; % of control where 0% means no effect; nearly all actives have a fitted effect of over 45% in size
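hTERT-immortalized A-T patient fibroblasts (F2112), 500 cells/well in OPTI-MEM, 1% FBS, got compounds for 60 min, then NCS for 30 min at 37C. Lysates were then assayed for phospho-KAP-1 by AlphaLISA (anti-pKAP1 donor, anti-KAP1 acceptor beads), 6 hr at 25C.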
CCT modulator: cytosolic chaperonin activity modulation | hit rate 0.3% among 360,000 | purified chaperonin ATPase assay, HTRF ADP detection, 30 min | activity change, % (concentration not given with the values), hits read low | AID 651819; in the data active means activity change below about -30%; further: on the % scale 0 is the no-effect control and ±100 the full control effect
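Enzyme 40 or 20 nM (batch-dependent) in Tris pH 7.4/KCl/MgCl2/DTT; cpd 76 uM single point; ATP 10 uM; 30 min 37 °C; Transcreener ADP HTRF detection, 30 min RT; ratio 665/615.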
Nrf2 activator: activates Nrf2 signaling | AREc32 ARE-luciferase reporter (MCF7-derived line), luminescence, 24 h | Potency, µM (highest dose often 46.1 µM), inactives show top-dose activation, actives largely listed as activators | hit rate 0.31% among 410,000 | AID 624171; further: potency means the concentration at half of the fitted maximal effect; % of control where 0% means no effect; nearly all actives have a fitted effect of over 65% in size
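Cells of the AREc32 ARE-luciferase line are plated in OPTI-MEM containing 5% FBS and left overnight at 37 deg C. Compounds are pinned in, incubation continues 24 hr, and firefly luciferase signal is then measured.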
* = called active by the depositor; ? = inconclusive; . = no result shown; [ ] = dose if it differs, or a comment. Unless noted, the call rests on the fitted dose curve; in most records, active means well fitted curve in the direction sought with a large enough effect; inconclusive means small, poorly fitted or top-dose-only effect, or another doubt; inactive means no such curve, though single readings can be large; an effect the other way counts as inactive or inconclusive.

SMILES	A549 tox	TCR activator	Nrf2 inh	A-T KAP1 phos	CCT modulator	Nrf2 activator
O=C(c1ccccn1)N1CCN(c2ccc(C(F)(F)F)cn2)CC1	-2.6%	-4.8%[46.1 µM]	?	0.1%	0.8	-0.5%
O=C(c1cc2nc(-c3ccccc3)cc(-c3ccccc3)n2n1)N1CCCC1	-4.8%	-3.1%	?	-0.9%	-3.2	0.4%[9.22 µM]
COc1cccc(C2c3c(ncn(-c4ccc(C#N)cc4)c3=N)Oc3ccc4ccccc4c32)c1 (stereo not given)	-10.0%	.	-23.2%	.	.	.
CCn1c(SCc2ccc(F)cc2Cl)nc(=O)c2c(C(=O)OC)cc(C3CC3)nc21	-2.1%	.	.	.	.	-4.0%
CCCCN(CCCC)CCNC(=O)c1cn(CC)c2ccc(S(=O)(=O)N3CCCC3)cc2c1=O	-1.3%	5.3%	3.0%	-0.8%	-81.6*	-0.3%
COc1ccc(CNC(=O)c2cc(COc3c(F)cccc3F)on2)cc1OC	-15.3%	-1.7%	25.9µM*	11.1%	0.9	0.3%
COC(=O)c1ccc2nc(-c3ccc(F)cc3)c(Cc3ccc(OC)cc3C)n2c1	.	.	.	.	-1.0	0.1%
O=C(Nc1cccc(-c2csc(-c3ccccc3)n2)c1)c1cccs1	0.0%	-5.2%	16.4µM*	0.4%	2.9	4.0%
O=C(NC1CC1)c1cccc(NC(=O)c2cc(S(=O)(=O)N3CCOCC3)ccc2Cl)c1	1.8%	-1.5%	-2.3%	-3.9%	-32.0*	2.1%
O=C1CC(N2CCN(C3CC(=O)N(CCc4ccccc4)C3=O)CC2)C(=O)N1CCc1ccccc1 (stereo not given)	12.5%	15.8%	-1.2%	0.8%	1.3	-0.2%
C=CCC[C@H](Cc1ccc(F)cc1)C(=O)OC[C@@H](C)NC(=O)[C@@H](CC=C)CC(=O)N[C@H](CO)Cc1ccccc1	?	6.0%	20.6µM*	-10.9%	-1.7	-0.3%
Cc1nc(-c2ccc(C(=O)Nc3cccc(Br)c3)cc2)cs1	?	-1.7%	11.6µM*	-1.1%	3.8	-0.3%
CCN(CC)C(=O)c1sc(NC(=O)C(C)Sc2nc(-c3ccccc3)cc(C(F)(F)F)n2)c(C(=O)OC)c1C (stereo not given)	-12.2%	.	?	.	.	5.1%
CCOc1cc(/C=N/NC(=O)Cc2ccc(C(F)(F)F)cc2[N+](=O)[O-])c(Br)cc1OC	-27.3%	0.3%	-21.7%	-1.3%	-0.5	-0.1%
Cc1cc(C)cc(NC(=O)c2cc(C)nc3c2c(C)nn3-c2ccccc2)c1	6.2%	.	?	.	.	-1.4%
O=c1[nH]c(O)c(/C=C2\C=Nc3ccc(Br)cc32)[nH]1	-5.7%	15.8%	19.1%	3.0%	1.0	10µM*
O=[N+]([O-])c1cccc(-c2cnc3ccccc3n2)c1	5.9%	-9.6%	?	9.5%	-4.3	6.31µM*
COc1ccc(NC(=O)N2CCC(C(=O)c3ccc(F)cc3)CC2)cc1	10.2%	-2.3%	-15.2%	-5.8%	0.0	-0.3%
C=CCn1c(SCC(=O)O)nnc1-c1ccc(C(C)(C)C)cc1	0.0%	-0.5%	-6.7%	0.4%	-30.8*	0.1%
Cc1cc([N+](=O)[O-])ccc1NCc1cccc2ccccc12	?	1.5%	14.6µM*	.	-5.4	2.8%
C=CCn1c(=N)n(CC(=O)c2ccc(Cl)cc2)c2ccccc21	5.4%	9.3%	2.8%	15.8µM*	0.6	2.9%
O=C(Nc1cccc(S(=O)(=O)N2CCCCCC2)c1)C1CCN(C(=O)c2ccc(F)cc2)CC1	-3.6%	1.0%	25.9µM*	2.7%	1.4	-0.3%
Cc1ccc(-n2c(C)nc3c(cnn3-c3ccc(F)cc3)c2=O)cc1	-11.0%	-0.3%	14.6µM*	-0.6%	1.2	-1.1%
C=C(C)Cn1c(=O)c2c(nc3n2CCN3c2ccc(CC)cc2)n(C)c1=O	8.9%	.	?	.	.	0.3%
Cc1nc2ccccc2c(=O)n1NCc1cc(Br)cs1	6.0%	-0.2%	-12.2%	-5.7%	-3.2	7.94µM*
SMILES	A549 tox	TCR activator	Nrf2 inh	A-T KAP1 phos	CCT modulator	Nrf2 activator
CCc1nc(CN(C)C(=O)C2CCC(=O)N(Cc3cccc(F)c3)C2)no1 (stereo not given)	-4.1%	-4.4%	0.8%	-0.2%	-0.7	0.0%
NNC(=O)C(C(=O)OCc1ccccc1)c1ccccc1 (stereo not given)	-14.0%	.	?	.	.	.
COc1cccc(-c2cnc(C(O)c3ccc(C)c(F)c3)[nH]2)c1 (stereo not given)	.	.	.	.	0.3	0.3%
NC(=O)Cn1c(O)c(N=NC(=O)CNC(=O)/C=C/c2ccccc2)c2ccccc21	-1.1%	2.7%	10.2%	4.4%	-73.3*	0.1%
N#Cc1ccc(-c2cccnc2)nc1SCc1ccc(Cl)cc1Cl	-3.2%	1.4%	-27.0%	1.6%	-1.8	-0.9%
CSc1ccccc1NC(=O)CN1C(=O)C2CC=CCC2C1=O (stereo not given)	-3.0%	.	1.8%	1.4%	-0.9	0.3%
Cc1ccc(OCC(=O)Nc2ccc(OCc3cc(=O)n4cccc(C)c4n3)cc2)cc1C	-5.3%	.	.	.	.	-0.6%
O=C(Nc1ccc(S(=O)(=O)Nc2ccccc2)cc1)C1COc2ccccc2O1 (stereo not given)	-27.5%	-3.1%[46.1 µM]	18.4µM*	4.9%	1.3	3.5%
CC(Oc1ccc(Br)cc1)C(=O)Nc1nc(-c2ccccn2)cs1 (stereo not given)	?	.	16.4µM*	8.8%	-7.0	?
COc1ccc(CCNC(=O)c2ccc(Cl)c(S(=O)(=O)N3CCCC3)c2)cc1	-5.1%	.	16.4µM*	5.2%	-0.3	-0.7%
COC(=O)c1ccccc1NC(=O)C1CC(c2ccc(F)cc2)=NO1 (stereo not given)	-7.0%	1.4%	4.11µM*	11.4%	-0.4	1.8%
O=S(=O)(c1ccc(Br)cc1)N1CCN(S(=O)(=O)c2ccc3c(c2)OCCO3)CC1	-3.1%	.	15.8%	.	.	.
Cc1ccc(CSc2ccc3nnc(-c4cccnc4)n3n2)cc1	5.1%	0.9%[46.1 µM]	-4.7%	3.0%	2.4	2.8%
O=S1(=O)N=C(Oc2ccc(Br)cc2)c2ccccc21	-1.7%	.	9.2%	.	.	.
COc1ccc(CC(=O)Nc2c(C(=O)N3CCN(c4ncccn4)CC3)oc3ccccc23)cc1OC	-18.1%	8.8%	-22.9%	1.5%	-2.7	-0.6%
O=C(CC1C(=O)NCCN1C/C=C/c1ccccc1)NCCc1ccncc1 (stereo not given)	-6.2%	-1.0%	-2.5%	-3.5%	-32.9*	-0.5%
C[C@H](CO)N1C[C@H](C)[C@@H](CN(C)Cc2ccc(Oc3ccccc3)cc2)Oc2c(NC(=O)C3CC3)cccc2C1=O	-16.9%	3.9%	23.1µM*	-3.7%	-4.3	-4.8%
CCN(CC(O)CON=C1c2ccccc2-c2ccccc21)S(=O)(=O)c1ccc(Cl)cc1 (stereo not given)	-16.3%	-3.3%[46.1 µM]	?	6.0%	-1.8	-0.7%
c1ccc(-c2cc3ncc4c(n3n2)-c2ccccc2OC4)cc1	7.3%	.	?	.	.	10.0%
